Only some compounds are listed: those with a hit (about 2.9% of all), similar ones and a draw of the others.
PTAP TSG101 blk – blocks PTAP/TSG101 interaction to inhibit HIV-1 budding. Fluorescence polarization, FITC-PTAP peptide / Tsg101 binding. Q99816. Potency, µM (top dose mostly 115 µM), usual class: inhibitors. 340,000 tested, under 10 active; active = well fitted inhibition curve with a large enough effect in the main read-out, with a control signal flat, not every such curve was filed as active; inconclusive = small, poorly fitted or top-dose-only effect, or effect the other way, or a change in a side signal; inactive = no such curve, though single readings can be large or run the other way
Target sequence (Q99816 whole entry, looked up): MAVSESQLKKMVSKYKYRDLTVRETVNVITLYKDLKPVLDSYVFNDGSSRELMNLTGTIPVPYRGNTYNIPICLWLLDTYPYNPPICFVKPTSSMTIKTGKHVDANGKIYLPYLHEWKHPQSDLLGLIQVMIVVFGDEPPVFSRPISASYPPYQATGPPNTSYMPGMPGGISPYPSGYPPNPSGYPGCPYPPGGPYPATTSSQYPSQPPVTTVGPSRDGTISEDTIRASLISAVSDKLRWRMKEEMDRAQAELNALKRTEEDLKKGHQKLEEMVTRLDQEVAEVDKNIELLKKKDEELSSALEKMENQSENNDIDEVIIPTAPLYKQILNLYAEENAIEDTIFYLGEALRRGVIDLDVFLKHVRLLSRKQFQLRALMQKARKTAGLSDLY
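Compounds were pin-transferred onto Tsg101 binding domain (10 uM final) in HEPES pH 7.5 buffer, then FITC-PTAP peptide was added at 50 nM final. After 20 min at RT, polarization reported peptide displacement across a qHTS concentration series.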
DRD3 antagonist – D3 dopamine receptor (human) antagonism; P35462; D3R cells, DiscoveRx beta-arrestin luminescence, antagonist mode; hits give low values; max response, negative = inhibition, %; 360,000 tested, 2.5% active; in the data active = max response below about -50%; inconclusive = no clear call, values can overlap the other calls
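Cells expressing the human receptor were seeded at 1500 cells/well, incubated overnight at 37 degrees C in 5% CO2, then exposed to library compounds with dopamine controls for 90 minutes at 37 degrees C before luminescent detection.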
Rango dissoc inh – inhibitors of RanGTP-induced Rango-importin beta complex dissociation; O95149+P62826; Potency, µM (titrated, usually from 46.1 µM); Biochemical FRET Rango-importin beta, RanGTP-induced dissociation; 340,000 tested, 0.071% active; note: nearly all actives have a fitted effect of over 45% in size
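Rango/importin beta premix (0.1/0.25 uM final), PBS + 1 mM DTT + 0.02% Tween-20 + 0.1% BSA; cpd 5 min RT; FRET pre-read; + RanGTP-RCC1 (0.6 uM Ran, 2 mM GTP, 0.2 uM RCC1); 45 min RT; FRET post-read, ex 430, em 486/530 nm.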
Rango-impB inh – Rango-importin beta binding inhibition; 340,000 tested, 0.031% active; Q14974; Potency, µM (titrated, usually from 92.2 µM); Rango CFP/YFP FRET sensor + importin beta, 45 min; AID 540263; note: nearly all actives have a fitted effect of over 15% in size
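Inhibition scored from the CFP 486 nm/YFP 530 nm FRET ratio 45 min after adding 0.125 microM importin beta to 50 nM Rango biosensor preincubated 5 min with compound (room temperature, PBS with DTT, Tween-20, BSA). No-importin wells as positive control.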
MmCpn inh – blocks the Methanococcus maripaludis chaperonin Mm-Cpn; 330,000 tested, 0.031% active; purified Mm-Cpn ATPase, ADP Transcreener TR-FRET; Potency, µM (highest dose often 76.9 µM), actives largely listed as inhibitors; active = well fitted inhibition curve with a large enough effect; inconclusive = small, poorly fitted or top-dose-only effect; note: nearly all actives have a fitted effect of over 80% in size
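ATPase read-out: TR-FRET ADP immunoassay (anti-ADP Eu cryptate vs ADP-d2), ex 320 nm, em 590/665 nm; signal drops as ADP forms. Enzyme 25 nM, ATP 10 uM, 30 min at 37°C after 10 min compound preincubation.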
D3 ag – agonists of human D3 dopamine receptor; D3R DiscoveRx beta-arrestin cells, luminescence, 90 min; P35462; AID 652048; max activation, %; 410,000 tested, 0.58% active; in the data active = max activation above about 30%
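Cells at 1500/well, incubated overnight, then treated with pinned compounds (dopamine as control) for 90 min at 37 degrees C. DiscoveRx reagent added for 30 - 60 minutes at room temperature; luminescence read.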
Hits are given with their value; i = inactive; ? = inconclusive; nt = no result given. Unless noted, calls come from the whole dose curve.

SMILES	PTAP TSG101 blk	DRD3 antagonist	Rango dissoc inh	Rango-impB inh	MmCpn inh	D3 ag
Cc1cc(=O)n(CCCc2ccccc2)[nH]1	i	-67.1	i	i	i	i
OC(COCc1ccccc1)CN1CCN(c2ccccc2F)CC1 (stereo unspecified)	i	i	i	i	i	51
c1cc2[nH]snc2c2nc(C3CC3)nc12	i	i	i	i	i	33.9
COc1ccc(-c2nc3nc(C)cc(Nc4ccc(C(C)=O)cc4)n3n2)cc1	nt	nt	nt	nt	nt	i
O=C(/C=C/c1cc(Br)ccc1F)OCC(=O)N1CCOCC1	i	i	i	i	i	i
Oc1ccccc1C(Nc1nccs1)c1ccc2cccnc2c1O (stereo unspecified)	i	i	i	i	i	33
O=C(NC(NC(=S)Nc1ccccc1Cl)C(Cl)(Cl)Cl)c1cccc(Cl)c1 (stereo unspecified)	i	?	i	i	i	i
c1ccc(C2Nc3cccc4cccc(c34)N2)cc1	i	i	i	i	i	i
CCOC(=O)Cc1cc(-c2ccccc2)nc2ccc3ccccc3c12	i	i	i	i	i	i
CCCCN(C)C(=O)c1ccc2c(c1)N(CC)C(=O)c1ccccc1S2=O (stereo unspecified)	i	i	?	i	i	i
Cc1cccc(C)c1NC(=O)C(c1ccccc1OC(F)(F)F)N1CCN(C/C=C/c2ccccc2)CC1 (stereo unspecified)	nt	-63	nt	nt	nt	i
CC(C)(C)C(=O)Nc1sc2c(c1C#N)CCC2	i	i	i	i	i	i
CCCSS/C(CCO)=C(\C)N(C=O)Cc1cnc(C)nc1N	nt	nt	nt	nt	nt	i
CC(C)c1cc(C(N)=O)c(NC(=O)C2CCC2)s1	i	i	i	?	i	37
CCC1(C)Cc2c(C#N)c(N)sc(=S)c2CO1 (stereo unspecified)	i	-85	i	i	?	i
Cc1c(N2C(=O)CS/C2=N\N=C\c2ccc(Cl)cc2)c(=O)n(-c2ccccc2)n1C	nt	i	i	i	i	i
COc1cccc2c1Oc1ncccc1N(c1ccc(C(=O)NCc3cccc(C)c3)s1)C2	nt	nt	nt	nt	nt	i
CCCOc1ccc(C(=O)Nc2cccc(-c3nc4ccccc4[nH]3)c2)cc1	nt	nt	nt	nt	nt	i
COc1cccc(C(c2nnnn2-c2c(C)cccc2C)N2CCN(C/C=C/c3ccccc3)CC2)c1OC (stereo unspecified)	nt	-121	nt	nt	nt	i
CCc1ccc2ncc(S(=O)(=O)c3ccc(C)c(C)c3)c(N3CCCC3)c2c1	i	-56	i	i	i	i
Cc1ccc(C(=O)Cn2cncn2)cc1	i	i	i	i	i	i
Cc1cc(C(=O)NCCCN2CCN(c3cc(Cl)ccc3C)CC2)n(-c2ccccc2)n1	i	-65.3	i	i	i	i
COc1ccccc1Cc1nc2ccccc2nc1SCC(=O)N1CCN(c2ccccc2)CC1	nt	nt	nt	nt	nt	i
Cc1ccc(-n2c(=O)c3c4c(sc3n(CC(=O)C(C)(C)C)c2=O)CCCCC4)cc1C	nt	nt	nt	nt	nt	i
CC(C)c1ccc(NC(=O)Nc2nc(C(N)C(C)C)cs2)cc1 (stereo unspecified)	nt	-54	nt	nt	nt	43
SMILES	PTAP TSG101 blk	DRD3 antagonist	Rango dissoc inh	Rango-impB inh	MmCpn inh	D3 ag
C/C(=C\c1ccccc1)CN1CCN(Cc2ccc(C)o2)C(CCO)C1 (stereo unspecified)	i	-80	i	i	i	i
O=C(Cc1csc(Nc2nc(=S)[nH]c3ccccc23)n1)NCc1ccc(Cl)cc1	nt	i	i	i	i	i
N#CCC1c2ccccc2CCN1C(=O)Nc1ccc(C(F)(F)F)cc1 (stereo unspecified)	i	-94	i	i	i	i
O=C(NC(c1ccc(F)cc1)c1ccc2ccccc2n1)C1CCN(Cc2ccc(Oc3ccccc3)cc2)CC1 (stereo unspecified)	nt	-89	nt	nt	nt	i
CN(Cc1ccc(Cl)cc1)C(C(=O)NC1CCCCC1)c1cc2ccccc2o1 (stereo unspecified)	nt	i	nt	nt	nt	i
Cc1nn(Cc2ccc([N+](=O)[O-])cc2)c(=O)n1-c1c(F)cccc1F	i	-61	i	i	i	i
CCOc1ccc(CN2C(=O)c3ccccc3C2C(=O)NC(C)CC)cc1OC (stereo unspecified)	i	-63.1	i	i	i	i
COc1ccc(OCCN2CCOCC2)cc1	i	i	i	?	i	i
CN(Cc1ccc(Cl)cc1)C(CCc1ccccc1)C(=O)NC1CCCCC1 (stereo unspecified)	nt	-60.3	nt	nt	nt	i
COc1ccc(OC)c(CN2CCN(Cc3ccc(OC)c(OC)c3OC)CC2)c1	nt	?	nt	nt	nt	i
CCn1c(SCc2ccc(F)cc2Cl)nc(=O)c2c(C(=O)OC)cc(C3CC3)nc21	nt	nt	nt	nt	nt	i
CN(C)c1cc(=O)n2c(n1)SCCC2	i	i	i	i	i	i
COCCn1c(SCC(=O)Nc2cccc(OC)c2)nnc1-c1ccc(Cl)cc1	i	i	i	i	i	i
Cc1nn(C(C)C)c(C)c1CN1CCC(C(=O)Nc2cccc(-c3cccc(F)c3)c2)CC1	i	-53.4	i	i	i	i
CCOC(=O)C1(CCOc2ccccc2)CCN(Cc2ccc(O)c(Cl)c2)CC1	i	-69	i	i	i	i
COc1ccccc1C=C1SC(=S)NC1=O	i	i	i	i	nt	i
Cc1c(NC(=O)CSc2nc3ccc(Cl)cc3[nH]2)c(=O)n(-c2ccccc2)n1C	i	i	i	i	i	i
CCn1c(SCC(=O)c2ccc(Br)cc2)nnc1C(C)NC(=O)Cc1ccc(OC)cc1 (stereo unspecified)	i	i	i	i	i	i
O=C(c1ccc2c(c1)N(Cc1ccccc1)C(=O)c1ccccc1S2(=O)=O)N1CCc2ccccc21	nt	nt	nt	nt	nt	i
O=C(c1cccc(C(=O)N2CCN(Cc3ccccc3)CC2)c1)N1CCN(Cc2ccccc2)CC1	i	i	i	i	i	i
Cc1ccc(C)c(N2CCN(CCCNC(=O)Cn3c(=O)c4cccn4c4cccnc43)CC2)c1	i	-98.2	i	i	i	i
CCS(=O)(=O)c1ncc(Cl)c(C(=O)N(Cc2ccccc2)c2ccc(OC)cc2)n1	nt	nt	nt	nt	nt	i
CCn1nc(NC(=O)C(C)C)c2cc3ccc(C)cc3nc21	i	i	i	?	i	i
